We go through 26 compounds from PubChem BioAssay AID1794835 (Parasite Biology Lab, Institute for Biomedicine and …, 2023).

The structures appear in SMILES notation. Screen size: about 2,500 compounds; about 45 (2%) were called active. No stated cut-off is given here; in the data, active means inhibition mostly above about 45% (no sharp cut-off); inactive means mostly below about 37%. Many of the other results were omitted from the sample, so actives are more common in it than they were.

A short description of the assay: anti-Giardia activity of synthetic compounds – Compounds Australia Scaffold Library subset, 24/48 h, primary screen (AID 1794835).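 On inhibition: 0% = parasite counts in DMSO vehicle wells.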 The conditions noted are these: Giardia lamblia BRIS/91/HEPU/1279 trophozoite counts, imaging, at 10 µM.
Where [1] appears, read: measured here: growth inhibition at 24 h, stronger effect = higher value.

On to `Cc1nc(C2(NC(=O)CCc3ncc(-c4ccccc4F)o3)CCCCC2)no1`, for which the inhibition entry was “inactive”. Regarding `Cc1ccc(NC(=O)c2nnc(C3CCCN3C(=O)NC3CCCC3)s2)cc1` (configuration not stated), the inhibition was 4.4% (inactive) (stronger effect = higher value) and 1% under setting [1]. With `CCN(Cc1cccs1)C(=O)CN1CCC(n2c(=O)[nH]c3ccccc32)CC1`, the inhibition entry was “inactive”. `CN1CCN(CCNC(=O)CN2C(=O)C3CCCCN3c3ccc(C(=O)N4CCCC4)cc32)CC1` (configuration not stated): the inhibition was 13% (inactive) (stronger effect = higher value) and 11.7% under setting [1]. For `O=C(CN1C(=O)COc2ccc(C(=O)N3CCCCC3)cc21)NCc1ccccc1`, the inhibition entry is “inactive”. For `Cc1ccc(NC(=O)CN2C(=O)C3CCCCN3c3ccc(C(=O)N4CCCC4)cc32)cc1` (configuration not stated), the inhibition reads like this: (stronger effect = higher value) 62.4% (active); under setting [1], 35.5%. Take `O=C(NCCCN1CCN(c2ccccc2)CC1)c1noc2c1CCCCC2`: where the note is “stronger effect = higher value”, the inhibition is 9.7% (inactive). `Cc1cccc(CC(=O)N2CCN(c3nc4cccnc4n(Cc4ccccc4)c3=O)CC2)c1`: the inhibition by setting is: (stronger effect = higher value) 38.8% (inactive); under setting [1], 12.1%. For `CCN1CCCc2cc(C(=O)N3CCOCC3)sc21`, the inhibition entry is “inactive”.

As to `Cc1nccc2[nH]c(=O)c(C(=O)NCCCN(C)C3CCCCC3)cc12`, the compound was classed as inactive. Moreover, under setting [1], the inhibition worked out at 0.2%. As for `CCC1Cn2c(C(=O)NCCN(C)C3CCCCC3)cc3cccc(c32)O1` (configuration not stated), the inhibition (stronger effect = higher value) is 53.7% (active) and the inhibition under setting [1] stood at 13.8%. Turning to `Cc1cc(C)c2c(=O)n(CC(=O)Nc3ccc(Br)cc3)c(=O)n(C)c2n1`, the call was inactive. In addition, the inhibition under setting [1] amounted to 4.9%. Turning to `CCC1CCCCN1C(=O)Cn1c(C(=O)OC)cc2occc21` (configuration not stated), the inhibition (stronger effect = higher value) was 8.8% (inactive). Consider `CC(C)C(=O)N1CCN(c2nc3ccccc3c3nnc(-c4cccs4)n23)CC1`, for which the inhibition entry was “inactive”. Take `CCc1nnc2c3ccccc3nc(N3CCN(c4cccc(Cl)c4)CC3)n12`: the inhibition (stronger effect = higher value) is 73.1% (active) and the inhibition under setting [1] worked out at 33.5%.

`Cc1cc2n(n1)CCCN2CC(=O)N1CCN(c2cccc(Cl)c2)CC1`: the inhibition (stronger effect = higher value) is 5.3% (inactive). Turning to `O=C1CC(C(=O)N2CCN(c3ccccc3F)CC2)CN1Cc1ccccc1` (configuration not stated), the inhibition result is “inactive”. `COc1cccc(CCC(=O)N2CCCC(c3nnc4n3CCCCC4)C2)c1` (configuration not stated): the inhibition was 2.6% (inactive) (stronger effect = higher value) and 2.1% under setting [1]. Take `O=c1c2cnc(N3CCCCC3)nc2ccn1CCc1ccccc1`: the inhibition result is “inactive”. With `O=C(c1ccco1)N1CCC(NS(=O)(=O)c2ccc(Cl)cc2)CC1`, the outcome was inactive. This compound also came in with an inhibition under setting [1] of 0.2%. Regarding `O=C(Nc1ccccc1)c1cc(-c2cccs2)n(C2CCS(=O)(=O)C2)n1` (configuration not stated), the inhibition reads like this: (stronger effect = higher value) 1.7% (inactive); under setting [1], 9.1%.

On to `Cc1cccc(-c2noc(Cn3cccn3)n2)c1`, for which the outcome was inactive. The inhibition under setting [1] stood at 3.8%. For `Cc1ccc(S(=O)(=O)NC2CCN(C(=O)Cc3ccc(Br)cc3)CC2)cc1`, the inhibition reads like this: (stronger effect = higher value) 3.1% (inactive); under setting [1], 2%. The matching figures for `Cc1ccnc(N2CCCC(C(=O)NC3CCCC3)C2)n1` (configuration not stated): 10.9% (inactive) and 2.5%. Take `O=C(C1CCN(S(=O)(=O)c2ccccc2)CC1)N1CC=C(c2ccccc2)CC1`: the result was inactive. The same compound returned an inhibition under setting [1] of 1%. Take `Cc1ccnc(N2CCCC(C(=O)N3CC=C(c4ccccc4)CC3)C2)n1` (configuration not stated): the inhibition (stronger effect = higher value) is 46.1% (active) and the inhibition under setting [1] came to 18%.

One may read the inhibition as the change of the read-out against control, counted positive when it falls.
